Reference: PubChem BioAssay

Biological target: Calmodulin-1 (Homo sapiens) (UniProt P0DP23)
Test: calcium-bound CALM1 binders on microarrays, profiling panel, artefact control for SMM control-protein annotation, biochemical, small-molecule microarray, Cy5-labelled CALM1, plus calcium (AID 1112);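 further: score merges spot fluorescence with signal to noise from triplicate slides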
Settings: Cy5-CALM1 binding fluorescence, higher = more signal

Row | SMILES | composite z-score
1 | O=C(O)[C@@H]1[C@@H]2C(=O)N(c3ccccc3)C(=O)[C@@H]2C[C@@H]1Sc1ccccc1 | 0.474
2 | CCCCN1CC=CC23O[C@@H]4/C=C\CCC(C)OC(=O)C4[C@H]2C(=O)N(CCCO)[C@@H]3C1=O (stereo not given in full) | 0.458
3 | CN(C)C(=O)[C@]1(CCC(=O)OC(C)(C)C)N=C(c2ccc(OCCCO)cc2)O[C@@H]1c1ccccc1CN=[N+]=[N-] | 0.392
4 | CCCCCC1=C2CNC(C)(C(=O)OC)C=C2C(C)C1=O (stereo not given) | 0.897
5 | CCOC(=O)C[C@H]1[C@H](OC(=O)c2cc3ccccc3oc2=O)[C@@H](NC(=O)c2ccc3ccccc3n2)c2cc(OCCCO)ccc2N1C(=O)Cc1ccc(OC)cc1 | -0.653
6 | CS(=O)(=O)CCOC(=O)C1=CC(CCCO)=CC(c2ccc(CN3CCCC3)cc2)N(Cc2sc3ccccc3c2Cl)C=C1C(=O)OCCS(C)(=O)=O (stereo not given) | 0.91
7 | NC(=O)NCC#Cc1ccc2c(c1)[C@]1(C(=O)N2)[C@H](c2ccccc2OCCO)N2[C@H](c3ccccc3)[C@H](c3ccccc3)OC(=O)[C@H]2[C@@H]1C(=O)NC[C@H](O)c1ccccc1 | 0.501
8 | CC(C)N1C(=O)c2ccccc2[C@@H](C(=O)NCCN2CCOCC2)[C@@H]1c1ccc(CO)cc1 | 0.603
9 | COCCOC(=O)N1C(=O)[C@@]2(c3cc(C#CC4=CCCCC4)ccc31)[C@H](C(=O)Nc1nc3ccccc3s1)[C@H]1C(=O)O[C@H](c3ccccc3)[C@H](c3ccccc3)N1[C@@H]2c1ccc(O)cc1 | 0.641
10 | COc1ccc(CCNC(=O)[C@@]2(Sc3ccc(C)cc3)CC(=O)N(Cc3ccccc3C(F)(F)F)[C@@H]2c2ccc(CO)cc2I)cc1 | 0.14
